# Assay results reported in the supplement of paper PMC11417369.
# Over roughly 25,000 sequences, “ln(normalized median fluorescence intensity)” has its median near 9.7; the highest 2% begin near 11. For the sample, the highest values were picked, then their nearest neighbours and some sequences at random.
# Tested on: PfAP2-HC AP2 domain (GST-tagged)
# Test: gcPBM binding intensity (ln(normalized median fluorescence intensity)); higher = stronger DNA binding
# Summary of the method: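 GST-fused DNA-binding domains of P. falciparum, expressed in E. coli, were applied at about 25 μg on average for 1 h to an Agilent 4 × 180k array of primer-extended double-stranded 36-bp intergenic genomic probes and negative controls. Binding intensity is the highest Masliner-normalised natural-log median intensity across replicate spots of either probe orientation, measured with Alexa488 anti-GST antibody and a 488 nm scan.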
row,Sequence,gcPBM binding intensity (ln)
1,TATATATATTTATGCACACAAAATATATTATATAAT [CACACA_site5955],9.67
2,ATGAATTTTTCTCTACAAAAGGATATAATAAAAATA [XGTACX_negctrl_site461],9.37
3,GCAAAATAAAGAAGCACACAAAAATGAAATATATAT [CACACA_site3651],9.96
4,ATATAAGAAAAGCACACACACACAAAAAAAAAAAAA [CACACA_site2827],11.1
5,TACATACAGATATATACACACATATATAATATATAT [CACACA_site4376],10
6,ATAAAAATATTACGCACACACAAACTTATTCATTAT [CACACA_site1969],10.2
7,TATTGTAAGAAAGGCACACAGATAAAATTATTATAT [CACACA_site2921],9.87
8,GGAAGGATATAACATACACACACACCCATATATATA [CACACA_site9376],10.3
9,TAAATTAAAAAAAATACACACACACCGACACATATA [CACACA_site9084],10.6
10,ATAAAATACATATAAACACACATATAAACCGACATA [CACACA_site2477],10.1
11,AAAATATATATAACTTGTACATATACATACGTATAT [XGTACX_site4570],9.77
12,TTTTCTAAAGTAAGTTAAGATATGCAAAAAAAAGAA [GTGCAC_negctrl_site242],9.62
13,AAATGGGTTTATTTAACACACAAAAGAAAAAATATA [CACACA_site1938],9.77
14,AACTTTGAGACATAGTGTACTTACACAATCTTAATA [XGTACX_site3712],9.63
15,TTTCATTTCACAGACACACACACACCCTATATTTCC [CACACA_site3906],11.2
16,TTATTTTATTTTAAAAAAAACAATATAAATTCAAAG [GTGCAC_negctrl_site57],9.09
17,AAAAAAAATAGACACACACACATACACATAAATATA [CACACA_site7742],10.5
18,GGAATAACCAGACACACACACACATATAAATATGTA [CACACA_site7632],11.2
19,AATCCTTACGGACACACACACACGAATAAATAAAAA [CACACA_site4422],11
20,TTAAGTCCGTTAACAGTGCATTTTTTCTTTTATGTA [GTGCAC_site9867],9.58
21,CATACATACAGACACACACACATATTTATATTTATA [CACACA_site6172],11.3
22,ACATATCTATCGTTTTTAATTGTATATTATTATAAC [TGCATGCA_negctrl_site144],9.76
23,ACCTAAAATAACTACACACACATAAAAAAAAAAAAA [CACACA_site2529],10.2

row,Sequence,gcPBM binding intensity (ln)
1,TTTAATAATATAATGTGTACTTAAAAATTTATATAT [XGTACX_site5821],9.44
2,CATACATACAAACACACACACATATAAATACATACA [CACACA_site4625],11.2
3,AATACTAAAACCCATACACACACATATATATAGTAC [CACACA_site9041],11
4,TAGAAGCATGGACACACACACATACATACCCATACA [CACACA_site4916],11.2
5,TGTACAAATATGTTGAAAATAAAATTTCAATATATT [XGTACX_negctrl_site13],9.32
6,AACAAAAAAACAAACACACACACACCCATATATATA [CACACA_site3652],10.6
7,TTATGTTGTAAATACACACATACATATACATACACA [CACACA_site733],9.91
8,ATTATAACCATATACACACCCATATAAATAAATATA [CACACA_site6926],10.5
9,AATAAAAAGGAACACACACACACACCGATATATATA [CACACA_site5895],11.2
10,TATAATTTAAAATACACACACATATATATAATATAT [CACACA_site2000],10.1
11,ATAAAAAAAGGACACACACACATATATTTATTTATA [CACACA_site7438],10.5
12,AAAATAAAATAAAATACACACATACATACATACAAA [CACACA_site5366],10.2
13,AAAAAAAAAAAAAAAACACACACATATATATAATAT [CACACA_site9038],10.3
14,TTTTTAAAATATTTAACACACAATTTTAATGCATAA [CACACA_site6036],9.61
15,CAAAAGGATAGGCACACACACACACCGATATATATA [CACACA_site8685],10.7
16,ATGTTAAACAAATCTATACACACGTATATGACAAAA [CACACA_site1783],9.71
17,TATATATGTATCAAGTGTACAGTTTTAAAAAAAAAA [XGTACX_site6011],9.67
18,TATATATAGAAACACACACACACATATATATATATA [CACACA_site4116],10.3
19,TGCAGTCTGGAGAAAAGTACACAGTATCTGGTAGCT [XGTACX_site2013],9.58
20,TTTTTTTTGTGTTCAAGTACAAAATTTTAAAGGTCA [XGTACX_site4011],9.26
21,TTTCTAAGAAAAAAAAAAAAAAAAAAAAAGATACAA [GTGCAC_negctrl_site525],9.24
22,ATTTATTTATATTTAGTGCAATACTATTTTTAAATA [GTGCAC_site9886],9.48
23,TCATTTTATTTTTTCACACACACATCTATATTTATA [CACACA_site7547],10.2

row,Sequence,gcPBM binding intensity (ln)
1,AAAGTAAAAGAAAGCACACACACATGTATATATGTA [CACACA_site3857],10.2
2,AAAAAAATAGTCTTCTTGCACTTTTTAATTTATTTT,9.6
3,AAAAAGAAAAAAAACACACACAAATATAAATAAATA [CACACA_site1183],10.2
4,TGTACAAATATGTACACACACACATATATATATATA [CACACA_site584],10.3
5,AACAAATACGGACACACACACACACTAGAAAAAAAA [CACACA_site4442],11
6,GATAAATTAAGACACACACACATATATTTATTTATA [CACACA_site7789],11.2
7,AAAAATATAAACTGCACACACAAAAAAAAAAGAGAA [CACACA_site1367],10.3
8,ATCGGTAATATTAACACACACATTTATTTATATTTA [CACACA_site6638],10.1
9,TATTTATACACGCACACACACTTATACATTTATATA [CACACA_site7543],10.8
10,AAAAATTTGGCATACACACACACACCGACACAGACA [CACACA_site4489],10.5
11,AGAGTATATAAAGTAACACACAATAAAATAAAATAA [CACACA_site2328],10.3
12,CATACTCACCAACACACACACACACCCATATAGAAT [CACACA_site592],11.1
13,TTATGCAATTTGTATTGTACATTCATGATATTAATA [XGTACX_site5070],9.53
14,CACACCCACCAACACACACACACACCCACCCATATA [CACACA_site366],11
15,CACTTAAAAAGCTAACGTACAAATACACATATATAA [XGTACX_site1851],9.66
16,TATAAATAAAGACACACACACATATAAATAAATATA [CACACA_site7155],10.5
17,TAAACATACATATACACACACACACCCACACCCACA [CACACA_site492],11.6
18,AAAAAAGGAAAAGATACACACCGTAAATTAAAATTT [CACACA_site5908],10.2
19,AAATGTAAATTTATCCGTACATATATATATTTATAT [XGTACX_site7024],9.73
20,AAAAAAAACAGACACACACACAAATACATACACAAA [CACACA_site705],10.5
21,AACAAAATAAGACACACACACAAATGTACCTATATA [CACACA_site7189],10.4
22,ATAAAAAAAAGAAAAACACACACATATATATATATA [CACACA_site8243],10.4
23,TGATAATAAGCATACACACACACACTAGAAAAAAAA [CACACA_site4558],11.5

row,Sequence,gcPBM binding intensity (ln)
1,TACAATTTATGACACACACACAATAATACCTATATA [CACACA_site6704],10.3
2,ATAAACATATCAATATGTACATATTTTTGTTTGTAT [XGTACX_site7018],9.77
3,AAAAAAAAAATACATACACACACACCCACCCATATA [CACACA_site9187],10.5
4,CATTATAAGAGACACACACACATATATAAATATGTA [CACACA_site6621],10.9
5,ACAAGAATACACCACGCACACACACTAGAGAAAAAA [CACACA_site9276],11.6
6,CACCCATAGAAACACACACACGCATAAAAAAAAAAA [CACACA_site1513],10.7
7,CATATACAGAAACACACACACACATAAATAAATATA [CACACA_site1343],11
8,AAAATATAATATAATGCACACATAAAAAAAAAAAAA [CACACA_site7989],9.84
9,TTTTACATATATATATGTACGAAAATGAAAAGGTCA [XGTACX_site5576],9.59
10,TATAAATATATATATACACACACATACACAAAAAAA [CACACA_site9191],10.5
11,AGCACATTATTCAAAAGTACAAATAGGTATTGTATA [XGTACX_site6107],9.59
12,GTAAAAATAAAAACTGGTACACAAGTTGTTATAAAA [XGTACX_site502],9.76
13,ACCATACATACATACACACACACACCCATATATATA [CACACA_site2917],10.6
14,ATGGGACAGATATATACACACATATAAATATAAATA [CACACA_site6684],10
15,AAGAAAAACTTTACGTGTACCAAACATCCTGCCAAC [XGTACX_site598],9.91
16,TACAGACAGAAACACACACACACGCATAAAAAAAAA [CACACA_site1514],10.5
17,GGCAACATTTGAAACACACACACATACAAACAAACA [CACACA_site3307],10.3
18,TAGGGATTATACCACACACACATACACATAAATATA [CACACA_site3178],10.3
19,AAAAATAAAAGGTGTGCACACAAAAATATATATATA [CACACA_site8507],10.5
20,AAAAAGAAAAAACTTACACACATATATACACCCATG [CACACA_site8079],11.3
21,CATATAATATTTGAAACTATATATAAATATAAGGTA [TGCATGCA_negctrl_site19],9.52
